The campaign covered roughly 290,000 compounds. About 110 (0.038%) were called active. Another 3% or so got no clear call; they are omitted. Many of the other results were omitted from the sample, so actives are more common in it than they were. Unmarked numbers belong to inactive results. Calls follow the shape of the dose curve; as a rule, active = well fitted inhibition curve with a large enough effect in the polarisation, with a control signal flat (not every such curve was filed as active); inconclusive = small, poorly fitted or top-dose-only effect, or effect the other way, or a change in a side signal; inactive = no such curve, though single readings can be large or run the other way; the % refers to the polarisation.
Molecular target: Histone-lysine N-methyltransferase 2A (Homo sapiens) (UniProt Q03164)
Experiment: qHTS Fluorescence Polarization Assay for Inhibitors of MLL CXXC domain - DNA interaction
Conditions: MLL-CXXC / FITC-HOXA9 DNA fluorescence polarization; series mostly up to 115 µM; activity change, negative = inhibition: at the top concentration
Procedure, shortened: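 Steps: dispense CXXC domain solution (7 uM) → pin compounds or unlabeled HOX-A9 DNA control → 5 min ambient → add FLSN-HOX-A9 solution (50 nM) → spin → 30 min ambient → fluorescence polarization. Tris pH 7.5/NaCl/DTT/BSA buffer.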
Potency is read from the fitted curve at half-maximal effect.

Chain of Histone-lysine N-methyltransferase 2A (Homo sapiens) (Q03164 whole entry, looked up, the tested form may be a part): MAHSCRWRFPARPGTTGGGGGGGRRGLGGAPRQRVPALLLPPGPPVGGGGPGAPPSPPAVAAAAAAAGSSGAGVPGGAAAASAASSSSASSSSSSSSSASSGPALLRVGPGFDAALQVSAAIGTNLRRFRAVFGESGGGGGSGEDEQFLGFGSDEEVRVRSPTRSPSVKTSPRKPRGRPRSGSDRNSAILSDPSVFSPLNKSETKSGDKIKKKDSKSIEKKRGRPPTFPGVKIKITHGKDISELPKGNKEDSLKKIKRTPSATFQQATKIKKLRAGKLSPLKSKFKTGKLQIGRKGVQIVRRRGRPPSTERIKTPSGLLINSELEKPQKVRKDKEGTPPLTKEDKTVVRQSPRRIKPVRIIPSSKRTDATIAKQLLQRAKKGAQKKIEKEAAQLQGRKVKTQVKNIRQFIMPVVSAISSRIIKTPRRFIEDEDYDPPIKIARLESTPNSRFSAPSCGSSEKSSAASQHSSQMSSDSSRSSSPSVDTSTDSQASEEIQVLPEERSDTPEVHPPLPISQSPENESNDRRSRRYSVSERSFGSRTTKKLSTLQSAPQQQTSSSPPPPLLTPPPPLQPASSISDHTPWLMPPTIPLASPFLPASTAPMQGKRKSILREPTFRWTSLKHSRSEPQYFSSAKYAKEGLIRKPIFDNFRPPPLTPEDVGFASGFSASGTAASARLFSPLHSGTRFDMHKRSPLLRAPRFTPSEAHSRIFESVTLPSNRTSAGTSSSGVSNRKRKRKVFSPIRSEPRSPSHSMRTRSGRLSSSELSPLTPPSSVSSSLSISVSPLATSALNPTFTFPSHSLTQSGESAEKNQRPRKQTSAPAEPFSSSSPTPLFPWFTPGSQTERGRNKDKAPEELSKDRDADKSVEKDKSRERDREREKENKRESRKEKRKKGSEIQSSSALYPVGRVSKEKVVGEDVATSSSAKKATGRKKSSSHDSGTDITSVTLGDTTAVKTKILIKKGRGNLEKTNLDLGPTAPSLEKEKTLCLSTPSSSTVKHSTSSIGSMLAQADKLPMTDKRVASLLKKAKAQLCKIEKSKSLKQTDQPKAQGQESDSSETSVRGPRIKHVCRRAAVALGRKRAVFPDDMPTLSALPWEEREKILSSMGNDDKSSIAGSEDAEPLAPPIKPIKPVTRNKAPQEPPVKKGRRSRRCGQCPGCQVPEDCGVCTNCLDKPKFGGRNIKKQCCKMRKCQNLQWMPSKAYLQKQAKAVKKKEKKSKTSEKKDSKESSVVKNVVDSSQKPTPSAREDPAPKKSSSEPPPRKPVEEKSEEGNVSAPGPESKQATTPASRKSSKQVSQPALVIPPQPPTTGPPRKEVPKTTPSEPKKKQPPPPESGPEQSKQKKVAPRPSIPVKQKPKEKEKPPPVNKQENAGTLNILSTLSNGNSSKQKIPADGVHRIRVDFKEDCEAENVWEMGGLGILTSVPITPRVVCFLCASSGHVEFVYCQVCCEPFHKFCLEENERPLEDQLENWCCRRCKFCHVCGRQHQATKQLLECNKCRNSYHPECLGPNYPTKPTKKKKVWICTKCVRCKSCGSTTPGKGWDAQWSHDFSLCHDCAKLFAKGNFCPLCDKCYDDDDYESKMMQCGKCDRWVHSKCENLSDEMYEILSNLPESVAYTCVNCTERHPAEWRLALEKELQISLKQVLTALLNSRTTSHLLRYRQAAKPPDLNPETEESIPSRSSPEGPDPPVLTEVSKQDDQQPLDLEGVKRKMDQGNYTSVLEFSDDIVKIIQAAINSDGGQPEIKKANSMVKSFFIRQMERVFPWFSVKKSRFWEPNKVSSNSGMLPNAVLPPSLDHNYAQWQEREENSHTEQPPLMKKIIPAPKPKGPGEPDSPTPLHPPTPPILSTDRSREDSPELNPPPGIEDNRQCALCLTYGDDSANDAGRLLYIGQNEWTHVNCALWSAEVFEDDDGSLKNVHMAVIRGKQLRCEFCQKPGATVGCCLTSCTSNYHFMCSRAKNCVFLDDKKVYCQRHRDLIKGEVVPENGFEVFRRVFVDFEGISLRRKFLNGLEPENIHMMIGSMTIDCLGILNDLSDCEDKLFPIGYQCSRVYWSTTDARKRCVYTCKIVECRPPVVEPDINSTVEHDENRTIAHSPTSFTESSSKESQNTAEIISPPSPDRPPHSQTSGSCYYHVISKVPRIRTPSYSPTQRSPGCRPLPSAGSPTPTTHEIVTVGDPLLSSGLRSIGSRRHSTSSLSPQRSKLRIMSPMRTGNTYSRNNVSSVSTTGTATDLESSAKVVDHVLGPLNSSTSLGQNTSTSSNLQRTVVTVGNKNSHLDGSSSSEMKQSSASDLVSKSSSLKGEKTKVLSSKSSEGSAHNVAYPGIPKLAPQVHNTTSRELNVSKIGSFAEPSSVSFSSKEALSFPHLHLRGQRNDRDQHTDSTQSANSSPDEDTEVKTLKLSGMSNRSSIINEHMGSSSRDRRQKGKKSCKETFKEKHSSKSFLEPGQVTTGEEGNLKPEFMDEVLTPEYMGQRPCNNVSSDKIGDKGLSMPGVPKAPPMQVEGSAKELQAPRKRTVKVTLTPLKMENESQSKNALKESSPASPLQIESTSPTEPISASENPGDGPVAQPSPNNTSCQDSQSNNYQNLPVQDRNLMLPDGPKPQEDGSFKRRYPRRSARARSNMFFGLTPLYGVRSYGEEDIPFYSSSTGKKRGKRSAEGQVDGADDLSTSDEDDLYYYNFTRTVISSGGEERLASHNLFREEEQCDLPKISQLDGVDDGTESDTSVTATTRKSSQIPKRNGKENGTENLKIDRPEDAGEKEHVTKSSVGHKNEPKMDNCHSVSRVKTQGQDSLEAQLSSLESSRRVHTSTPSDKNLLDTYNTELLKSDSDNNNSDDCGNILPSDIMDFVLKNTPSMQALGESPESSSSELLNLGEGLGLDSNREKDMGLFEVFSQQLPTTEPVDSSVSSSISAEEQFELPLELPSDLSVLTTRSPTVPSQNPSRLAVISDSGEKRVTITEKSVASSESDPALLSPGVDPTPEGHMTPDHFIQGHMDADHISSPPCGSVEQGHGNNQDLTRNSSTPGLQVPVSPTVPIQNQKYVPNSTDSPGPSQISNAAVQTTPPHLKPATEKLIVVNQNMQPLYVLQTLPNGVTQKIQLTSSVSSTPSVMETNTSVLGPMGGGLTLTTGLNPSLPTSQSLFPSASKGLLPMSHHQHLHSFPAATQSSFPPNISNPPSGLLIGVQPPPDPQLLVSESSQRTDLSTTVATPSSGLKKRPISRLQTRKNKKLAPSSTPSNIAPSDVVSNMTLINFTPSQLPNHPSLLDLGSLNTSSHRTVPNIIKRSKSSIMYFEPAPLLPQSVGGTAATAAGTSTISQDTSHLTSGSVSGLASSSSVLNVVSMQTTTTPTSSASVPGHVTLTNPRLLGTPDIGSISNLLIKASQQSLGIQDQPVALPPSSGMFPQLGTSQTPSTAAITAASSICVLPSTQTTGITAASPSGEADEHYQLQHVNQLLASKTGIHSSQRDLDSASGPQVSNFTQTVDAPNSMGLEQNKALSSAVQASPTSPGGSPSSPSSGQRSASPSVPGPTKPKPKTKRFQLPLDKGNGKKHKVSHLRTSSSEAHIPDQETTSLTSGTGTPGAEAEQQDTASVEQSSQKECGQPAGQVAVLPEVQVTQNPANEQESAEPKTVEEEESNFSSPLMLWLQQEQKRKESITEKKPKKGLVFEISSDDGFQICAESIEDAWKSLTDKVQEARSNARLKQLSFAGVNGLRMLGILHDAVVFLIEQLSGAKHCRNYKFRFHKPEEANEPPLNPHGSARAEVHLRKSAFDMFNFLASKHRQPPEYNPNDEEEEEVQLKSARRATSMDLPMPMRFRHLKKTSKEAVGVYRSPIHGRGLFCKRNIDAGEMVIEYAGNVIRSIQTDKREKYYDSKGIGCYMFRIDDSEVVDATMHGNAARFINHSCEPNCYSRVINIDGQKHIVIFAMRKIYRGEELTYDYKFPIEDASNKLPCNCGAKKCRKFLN

Row | SMILES | activity change, negative = inhibition [%] | Potency
1 | Cc1cc(C)c2c(Cn3ccnc3)cc(=O)oc2c1 | 11.5 | –
2 | Cc1cccc(C)c1NC(=O)CS(=O)CC(=O)N1CCN(c2ccccc2)CC1 (stereo not drawn) | 2.84 | –
3 | COc1ccc(S(=O)(=O)/N=C2\C=C(NS(=O)(=O)c3ccccc3)C(=O)c3ccccc32)cc1 | – | 25.1 µM (active)
4 | Cc1cccc(N(C)C(=O)CN2C(=O)COc3ccc(S(=O)(=O)N4CCCCCC4)cc32)c1 | -1.72 | –
5 | O=C(c1cccc(Br)c1)N1CCN(C2=NS(=O)(=O)c3ccccc32)CC1 | 0.198 | –
6 | O=C(NC(=S)Nc1ccc(Cl)c(C(=O)O)c1)c1cncc(Br)c1 | 12.4 | –
7 | COc1cccc(N(CC(=O)NC2CCCC2)C(=O)Cn2nnc(-c3ccc(C)o3)n2)c1 | 25.6 | –
8 | Cc1cc(-c2nnc(SCC(=O)Nc3ccc(S(N)(=O)=O)cc3)n2N)n[nH]1 | 12.2 | –
9 | O=C(Nc1cccc(-n2cnnn2)c1)c1cccnc1 | 2.3 | –
10 | COc1ccccc1CCNC(=O)c1c(C)nn(CC(C)C)c1Cl | 2.36 | –
11 | Cc1cc(C)n2nc(CNS(=O)(=O)c3c(F)c(F)c(F)c(F)c3F)nc2n1 | 7.15 | –
12 | O=C(NCCCNC(=O)c1ccccc1Cl)c1cnccn1 | 1.34 | –
13 | S=C(NCCC1=CCCCC1)Nc1ccccc1 | -18.3 | –
14 | COc1cccc(CNC(=O)COc2cc(O)c3c(c2)OC(C)(C)CC3=O)c1 | 4.19 | –
15 | O=C(c1cc2ccccc2o1)N1CCN(c2cccc(C(F)(F)F)c2)CC1 | 13.8 | –
16 | CC(=O)NC(Cc1c[nH]c2ccccc12)C(=O)NCCc1ccccc1 (stereo not drawn) | 4.26 | –
17 | Cc1nn(C(C)(C)C)c(OC(=O)CC(C)C)c1S(=O)(=O)c1ccccc1 | -2.57 | –
18 | CCCc1nnc(NC(=O)CCC(=O)N2CCN(S(=O)(=O)c3ccc(OC)cc3)CC2)s1 | -3.18 | –
19 | Cc1ccc(NS(=O)(=O)c2ccc(-c3coc(C)n3)cc2)c(C)c1 | -1.43 | –

Row | SMILES | activity change, negative = inhibition [%] | Potency
20 | COc1ccc(CNS(=O)(=O)c2ccc(NC(=O)N3CCCCC3)cc2)cc1 | -3.43 | –
21 | CC(=O)c1ccc(NC(=O)Cn2c(=O)oc3ccccc32)cc1 | -3.9 | –
22 | COc1ccccc1C(=O)NC(CCSC)C(=O)NNC(=O)c1csc(N2CCOCC2)n1 (stereo not drawn) | -2.58 | –
23 | COc1ccc(N(C(=O)CNC(=O)c2ccco2)C(C(=O)NCC2CCCO2)c2ccccc2)cc1Cl (stereo not drawn) | -5.18 | –
24 | C[C@]12CC[C@@H]3c4ccc(O)cc4C[C@@H](CCCCCCCCCS(=O)CCCC(F)(F)C(F)(F)F)C3[C@@H]1CC[C@@H]2O (stereo partly drawn) | 5.98 | –
25 | O=C(Nc1nnc(S(=O)(=O)N2CCCCCC2)s1)c1cccc(Br)c1 | -14.9 | –
26 | NC(=O)Cn1cc(/C=N\NS(=O)(=O)c2ccccc2)c2ccccc21 | 0.323 | –
27 | Cc1cc(C)c(C(=O)CSc2nc(C)cc(=O)[nH]2)c(C)c1 | 15.2 | –
28 | CN(C(=O)c1ccccc1)c1nccnc1C#N | -18.4 | –
29 | CC(C)(O)c1ccccc1CC[C@H](SCC1(CC(=O)O)CC1)c1cccc(/C=C/c2ccc3ccc(Cl)cc3n2)c1 | -8.6 | –
30 | CC(C)c1ccc(/C=C2\NC(=O)NC2=O)cc1 | 1.65 | –
31 | COc1ccccc1N1CCN(C(=O)c2cc(=O)c3cc(C)ccc3o2)CC1 | -8.72 | –
32 | O=C(Nc1ncc([N+](=O)[O-])s1)C1COc2ccccc2O1 (stereo not drawn) | 7.99 | –
33 | CCN(CC)c1ccc(C(=O)Nn2c(C)nc3ccccc3c2=O)cc1 | -3.36 | –
34 | CCCOc1ccc(-c2c(C(=O)N/N=C/c3ccco3)nnn2-c2nonc2N)cc1 | 1.47 | –
35 | Cc1cc(C)c2nc(N3CCC(C(=O)NCCN4CCOCC4)CC3)sc2c1 | -5.32 | –
36 | CCOc1ccccc1NC(=O)C1CCCN(S(=O)(=O)c2ccccc2)C1 (stereo not drawn) | 0.776 | –
37 | COc1ccc(C(=O)NC(C)CCc2ccccc2)c(OC)c1 (stereo not drawn) | -5.8 | –
38 | Cc1c(S(=O)(=O)N2CC(C)CC(C)C2)c(=O)n(C)c(=O)n1C (stereo not drawn) | 17.4 | –

From PubChem BioAssay AID2662 (National Center for Advancing Translational Sciences (NCATS), 2010)
